Screening results as filed in PubChem.
An excerpt weighted towards active compounds, which were near 4.7% of everything screened.
TRHR enhancer: qHTS for Small Molecule Agonists and Allosteric Enhancers of Human TRH Receptor: Primary Screen for Enhancers; AID 493056, 2011; TRHR cells, fluo-8 calcium fluorescence, EC20 TRH enhancement; enhancement, % at 2 µM; Thyrotropin-releasing hormone receptor (Homo sapiens), P34981; 360,000 tested, 0.66% active; in the data active = enhancement above about 30%; note: 0% is about no effect
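TRHR-expressing cells loaded with fluo-8 calcium dye were read kinetically (ex 480/em 530) during compound addition, then stimulated with an EC20 of TRH (10 nM final). Enhancement of the Gq-mediated intracellular calcium response was scored.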
TRHR agonist: qHTS for Small Molecule Agonists and Allosteric Enhancers of Human TRH Receptor: Primary Screen for Agonists; Thyrotropin-releasing hormone receptor (Homo sapiens), P34981; TRHR cells, calcium flux fluo-8, FDSS agonist mode; activation, % at 2 µM; 360,000 tested, 0.18% active; note: 0% is about no effect
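Fluo-8-loaded TRHR cells; 10 s baseline, compound added, kinetic Ca2+ fluorescence read 1/s, agonist mode.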
D1 antag: Antagonist of Human D 1 Dopamine Receptor: qHTS; activity change, negative = inhibition, % at 10 µM; 360,000 tested, 3.2% active; AID 504652, 2011; HEK293 TREx D1 cells, calcium flux, dopamine EC80; active compounds read low; in the data active = activity change below about -30%; note: % is set by controls: 0 for no effect and ±100 for the full control effect
Target sequence (P21728 whole entry, looked up): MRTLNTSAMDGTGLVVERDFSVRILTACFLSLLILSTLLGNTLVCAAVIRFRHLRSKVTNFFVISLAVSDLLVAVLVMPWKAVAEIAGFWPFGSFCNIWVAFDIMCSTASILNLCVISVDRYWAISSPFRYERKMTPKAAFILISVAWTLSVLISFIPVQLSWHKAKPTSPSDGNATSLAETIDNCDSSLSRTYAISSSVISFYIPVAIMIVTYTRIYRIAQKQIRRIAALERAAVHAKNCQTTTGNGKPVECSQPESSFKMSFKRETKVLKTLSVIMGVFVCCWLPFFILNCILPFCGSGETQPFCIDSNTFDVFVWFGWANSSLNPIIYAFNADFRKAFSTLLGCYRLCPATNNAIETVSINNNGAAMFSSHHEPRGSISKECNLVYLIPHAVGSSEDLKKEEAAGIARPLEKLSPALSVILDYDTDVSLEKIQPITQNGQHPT
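HEK293 T-REx cells expressing inducible, force-coupled D1 receptor; no-wash Ca dye, 30–90 min RT. Cmpd → 180 s read at 1 Hz → EC80 DA → 180 s read.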
D1 potentiator: Potentiators of Human D1 Dopamine Receptor: qHTS. HEK293 TREx D1 cells, calcium flux, dopamine EC20 potentiation. potentiation, % at 10 µM. 360,000 tested, 0.036% active; in the data active = potentiation above about 30%; note: 0% is about no effect
D1 agonist: Allosteric Agonists of the Human D1 Dopamine Receptor: qHTS; 360,000 tested, 1% active; activation, % at 2 µM; HEK293 T-REx D1 cells, calcium flux, agonist mode; note: 0% is about no effect
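Tetracycline-induced HEK293 TREx D1 cells, force-coupled to calcium signalling, were dye-loaded with a no-wash calcium kit. Compound was pin-added after a 10 s baseline. Fluorescence was read kinetically at 1 cycle/s for 180 s, with calcium rises flagged as agonism.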
* marks the source's active call; other numbers are inactive results; . = no result shown. Cut-off read from the data, not from the text of the source, unless noted: active = activation above about 30%; inactive = the rest.

SMILES	TRHR enhancer	TRHR agonist	D1 antag	D1 potentiator	D1 agonist
COc1ccccc1Oc1ccc(N2CC(C(=O)OCC(=O)c3ccccc3)CC2=O)cc1 (stereo not drawn)	7.7	0.8	-30.4*	-13.2	4.7
Cc1nnsc1NC(=O)OCc1ccc(C(C)(C)C)cc1	-5.9	0.2	-32.4*	-2.5	7.9
O=C(NCCCN1CCN(c2ccccc2F)CC1)c1nnc(Cc2ccc(Cl)cc2Cl)o1	-2.6	-0.1	-54.5*	-4.3	20.9
C=CCN(C(=O)Cn1nc(C)n2c(cc3cc(C)ccc32)c1=O)c1ccccc1	-1.2	-0.5	-8.2	-0.2	1.9
O=C(CCCc1nc(-c2ccccc2)no1)Nc1cccnc1	8.9	0.1	-17.3	-9.7	6.2
Cc1ccc(Nc2nc(C(N)=O)c(NC(=O)c3ccccc3Br)s2)cc1	7.4	1.5	3.7	-3.0	5.0
CSc1nc(N)nc(SCCS(=O)(=O)c2ccc(Cl)cc2)c1C#N	-2.2	1.4	-30.7*	-8.6	3.1
O=C(Nc1ccc(Nc2ccccc2)cc1)N1CCOCC1	-1.0	0.0	-20.3	-1.9	3.3
Cc1c(C(=O)N(Cc2ccc(N(C)C)cc2)Cc2ccco2)oc2cc(Br)ccc12	-0.2	0.1	-24.6	-1.6	0.0
O=[N+]([O-])c1ccc(Nc2nc(NCCO)nc(N3CCCC3)n2)cc1	0.1	0.3	-18.3	3.4	0.5
CCOC(=O)c1c(NC(=O)c2nc(S(C)(=O)=O)ncc2Cl)sc(C(C)=O)c1C	-11.0	-1.2	-31.2*	2.0	1.1
COc1cccc2c1Oc1ncccc1N(C(=O)Nc1cccc(Cl)c1)C2	-4.4	1.7	2.5	1.6	10.9
S=C(Nc1cccc(Cl)c1)NC1CC2CCCC(C1)N2C1CCCC1 (stereo not drawn)	-1.3	2.4	-9.6	-11.3	9.9
CC(C)(C)NS(=O)(=O)c1ccc(OCC(=O)Nc2ccc3c(c2)OCCO3)cc1	-1.0	0.2	-30.1*	-6.5	3.7
Cc1nnc(SCCOC(N)=O)n1C	1.8	0.3	-5.7	0.9	5.9
Cc1nn(Cc2ccc(C(=O)NN)cc2)c(C)c1Cl	7.5	0.3	-43.9*	4.3	2.1
COc1ccc(-c2cc(C(=O)Nc3c(C)nn(Cc4ccccc4C)c3C)no2)cc1	-2.9	0.4	-11.7	-1.4	7.3
COc1ccccc1OCC(=O)Nc1ccc(S(=O)(=O)N(C)c2ccccc2)cc1	-5.1	0.1	-40.8*	-1.4	12.2
CCOc1ccccc1-c1noc(CSc2nnc(-c3ccccc3)n2-c2ccc(OC)cc2)n1	-1.8	-0.3	-2.9	2.3	2.2
Cc1nn(-c2ccc(F)cc2)c(-n2cccc2)c1C(=O)N1CCN(c2ccccc2F)CC1	0.0	-0.7	16.9	4.0	2.0
O=[N+]([O-])c1ccc(N/N=C/c2sc(N3CCOCC3)nc2-c2ccccc2)c(S(=O)(=O)Nc2ccc(Cl)cc2)c1	-1.8	15.4	-34.6*	-4.0	62.4*
COCCCNC(=O)CCn1c(=O)c2ccccc2n(CC(=O)Nc2cc(Cl)ccc2OC)c1=O	11.7	-2.5	-0.3	0.0	-0.6
O=C(COC(=O)CSc1ccc([N+](=O)[O-])cc1)NCc1ccco1	1.8	0.0	-5.8	-5.3	5.9
NCCCC[C@@H]1NC(=O)[C@H](CCC(=O)O)NC(=O)c2cc([N+](=O)[O-])cc(I)c2SC[C@@H](C(=O)NCC(N)=O)NC1=O	10.4	-0.1	-44.3*	-5.3	-1.4
O=C1Nc2ccc(Br)cc2C12NNc1ccccc1O2 (stereo not drawn)	-2.4	7.3	-14.3	-4.5	32.9*
SMILES	TRHR enhancer	TRHR agonist	D1 antag	D1 potentiator	D1 agonist
O=c1[nH]c(SCc2nc3c(cnn3-c3ccccc3)c(=O)[nH]2)nc2ccccc12	-1.0	0.7	-9.2	5.4	2.9
COc1ccc(NS(=O)(=O)c2cccc(NC(=O)COc3ccc(OC)cc3)c2)cc1	4.6	-0.9	-32.8*	-4.2	20.8
CC(=O)c1c(C)n(C)c2ccc(OC(=O)c3ccc([N+](=O)[O-])cc3)cc12	39.7*	0.3	-0.9	1.2	5.6
O=S(=O)(/C=C/c1ccccc1)Nc1ccc(F)cc1	30.8*	0.5	0.0	1.5	7.3
COc1cccc(-c2nc(CS(=O)(=O)CC(=O)NCCc3ccccc3)c(C)o2)c1	-1.6	-0.4	3.0	0.5	14.5
N#CC1=C2SCC(O)(c3ccccc3)N2C(=O)CC1c1cccs1 (stereo not drawn)	2.5	3.0	-28.4	-9.4	62.8*
O=C(Nc1ccc(Br)cn1)c1ccc(COc2c(F)c(F)cc(F)c2F)o1	9.7	1.1	-6.4	.	32.3*
CCN1CCN(Cc2ccc(OCc3ccccc3)c(OC)c2)CC1	18.5	2.1	7.3	-3.5	0.9
CCOc1ccccc1NC(=O)CN(c1cc(C)cc(C)c1)S(=O)(=O)c1c(C)noc1C	-1.4	0.2	-39.5*	0.3	0.1
CCN(CC)c1ccc(-n2c(C)cc(C=O)c2C)cc1	-9.2	-0.5	-32.1*	0.6	3.1
CC(NCc1ccc(S(N)(=O)=O)cc1)C(=O)Nc1ccc([N+](=O)[O-])cc1Cl (stereo not drawn)	-14.6	0.4	-30.1*	-6.2	3.2
Cc1ccc(NC(=O)COC(=O)c2ccc(S(=O)(=O)N3CCCCC3)cc2)cc1	-3.7	0.4	1.9	-13.4	3.0
O=C1/C(=C/c2cccc(F)c2)Oc2cc(O)ccc21	-0.1	21.0	-36.4*	-5.1	34.5*
Cc1ccc(OCC(=O)Nc2ccc([N+](=O)[O-])cc2)cc1	-3.2	-0.9	-38.5*	-3.8	6.8
CCC(C)NC(=O)COC(=O)Cc1sc(N)nc1-c1ccc(C)cc1 (stereo not drawn)	0.6	-0.2	-59.5*	-5.0	3.1
Cc1cccc2cc3c(N)c(C(=O)N4CCOCC4)sc3nc12	0.9	-0.3	-11.1	-0.3	48.7*
COc1ccc(CNC(=O)c2ccc(CSc3nc4ccncc4n3Cc3ccccc3F)cc2)cc1	1.6	-0.5	-11.2	-2.9	8.6
Cc1ccc(CNC(=O)C(C)OC(=O)c2ccco2)cc1 (stereo not drawn)	-0.3	0.0	-7.3	-3.1	1.5
O=c1c2c(nc3nc(NCc4ccccc4Cl)[nH]n13)CCC2	1.0	-0.5	-36.0*	-0.8	2.2
CCc1ccccc1Nc1nc(N)nc(COC(=O)C2CCN(C(=O)c3ccc(F)cc3)CC2)n1	2.2	0.3	-1.4	-4.7	3.8
COc1ccc(OC)c(NC(=O)N2CCCC(C(=O)c3ccccc3OC)C2)c1 (stereo not drawn)	-0.2	-1.7	-36.3*	-8.4	1.2
COc1ccc(Cl)cc1NC(=O)CCN1C(=O)C2CC=CCC2C1=O (stereo not drawn)	0.0	-0.6	1.9	-0.8	2.8
CC(C)C1C(c2ccccc2)NC(c2ccccc2)CC1(O)c1ccc(F)cc1 (stereo not drawn)	1.2	0.4	5.3	0.9	10.1
